This is an account of results in the supplement of paper PMC13380429.

This assay concerns Vero E6 infected with SARS-CoV-2. The assay is described as follows: inhibition of SARS-CoV-2 cytopathic effect; higher = more antiviral protection, active = above 15. Particulars: 48 h.

Each structure is given as a SMILES string. Unmarked numbers belong to inactive results.

With `C=C(C)[C@@H]1CC[C@]2(C(=O)O)CC[C@]3(C)[C@H](CC[C@@H]4[C@@]5(C)CC[C@H](OC(=O)CC(C)(C)C(=O)O)C(C)(C)[C@@H]5CC[C@]43C)[C@@H]12` [bevirimat-dimeglumine], the “inhibition of SARS-CoV-2 cytopathic effect” value (“inhibition” below) was -1.52% (1 nM); 0.9% (8.33 nM); 2.72% (100 nM); 0.6% (833.33 nM); -0.27% (10000 nM).
In the case of `CC[C@H]1OC(=O)[C@H](C)[C@@H](O[C@H]2C[C@@](C)(OC)[C@@H](O)[C@H](C)O2)[C@H](C)[C@@H](O[C@@H]2O[C@H](C)C[C@H](N(C)C)[C@H]2O)[C@](C)(O)C[C@@H](C)C(=O)[C@H](C)[C@@H](O)[C@]1(C)O` [erythromycin], the “inhibition” value reads like this: (1 nM) -0.74%; (8.33 nM) -0.54%; (100 nM) -1.16%; (833.33 nM) 2.65%; (10000 nM) 1.91%.
`O=C(O)c1cc(-c2ccc(F)cc2F)ccc1O` [diflunisal]: the “inhibition” value (1 nM) was 1.75%; the “inhibition” value (8.33 nM) is -3.3%; the “inhibition” value (100 nM) is 2.12%; the “inhibition” value (833.33 nM) is 1.36%; the “inhibition” value (10000 nM) is 0.19%.
The matching figures for `c1cc(Cc2cnc[nH]2)ccn1` [immethridine]: 0.32%, 2.15%, 0.76%, 4.67% and 1.99%.
The matching figures for `N[C@@H](Cc1cc(-c2ccc(Cl)cc2Cl)cc(CP(=O)(O)O)c1O)C(=O)O`: 0.73%, 2.24%, 2.7%, 2.63% and 2.27%.
Regarding `Cc1ccc(C(=O)N(CCCN)[C@@H](c2nc3cc(Cl)ccc3c(=O)n2Cc2ccccc2)C(C)C)cc1` [ispinesib], the “inhibition” value (1 nM) is 0.51%; the “inhibition” value (8.33 nM) was -1.24%; the “inhibition” value (100 nM) was -2%; the “inhibition” value (833.33 nM) was -2.99%; the “inhibition” value (10000 nM) is -4.72%.
The matching figures for `CCOC(=O)n1ccn(C)c1=S` [carbimazole]: -1.34%, -2.13%, -2.63%, -3.71% and 1.38%.
With `CN(C)CCCn1cc(C2=C(c3c[nH]c4ccccc34)C(=O)NC2=O)c2ccccc21`, the “inhibition” value was 2.56% (1 nM); 1.35% (8.33 nM); 1.36% (100 nM); 0.57% (833.33 nM); 13.2% (10000 nM).
For `O=C(c1ccc(CN2CCOCC2)cc1)N1CCN(C2CC2)CC1` [bavisant], the “inhibition” value (1 nM) is 0.41%; the “inhibition” value (8.33 nM) was 1.98%; the “inhibition” value (100 nM) was -1.82%; the “inhibition” value (833.33 nM) is -0.97%; the “inhibition” value (10000 nM) was 5.67%.
For `O=S(=O)(O)Oc1ccc(C(c2ccc(OS(=O)(=O)O)cc2)c2ccccn2)cc1` [sodium-picosulfate], the “inhibition” value was -1.14% (1 nM); -0.13% (8.33 nM); 0.34% (100 nM); 5.9% (833.33 nM); -5.74% (10000 nM).
Taken in the same sequence, the figures for `OCCN1CCN(CCCN2c3ccccc3Sc3ccc(C(F)(F)F)cc32)CC1` [fluphenazine] were -8.05%, -7.65%, -6.69%, -9.7% and 20.5% (active).
Take `CC(C)Oc1ccc(Cc2ccc(NC3=NCCN3)cc2)cc1`: the “inhibition” value is 0.38% (1 nM); 0.26% (8.33 nM); 2.45% (100 nM); 0.98% (833.33 nM); -0.97% (10000 nM).
For `Nc1ncnc2c1ncn2C1CCCO1` (stereo not given), the “inhibition” value is 2.17% (1 nM); 3.9% (8.33 nM); -1% (100 nM); 2.95% (833.33 nM); -0.8% (10000 nM).
With `C[N+](C)(C)CC[N+]1(C)Cc2c(Cl)c(Cl)c(Cl)c(Cl)c2C1` [chlorisondamine-diiodide], the “inhibition” value was 0.2% (1 nM); -3.86% (8.33 nM); -0.88% (100 nM); 1.41% (833.33 nM); -1.63% (10000 nM).
As for `CC(=O)O[C@]1(C(C)=O)CC[C@H]2[C@@H]3C=C(C)C4=CC(=O)CC[C@]4(C)[C@H]3CC[C@@]21C` [megestrol-acetate], the “inhibition” value is, setting by setting: (1 nM) -0.56%; (8.33 nM) -0.6%; (100 nM) -1.59%; (833.33 nM) -0.54%; (10000 nM) 0.33%.
`O=C(O)[C@@H](S)[C@@H](S)C(=O)O` [dimercaptosuccinic-acid]: the “inhibition” value reads like this: (1 nM) 0.73%; (8.33 nM) -1.78%; (100 nM) -1.78%; (833.33 nM) -1.02%; (10000 nM) -2.75%.
Take `Cc1cc(C)c(NC(=O)C2CC3CCC2C3)c(C)c1` (stereo not given): the “inhibition” value (1 nM) is -1.62%; the “inhibition” value (8.33 nM) is -1.21%; the “inhibition” value (100 nM) was -3.03%; the “inhibition” value (833.33 nM) was -0.39%; the “inhibition” value (10000 nM) was 2.61%.
